Assay results as given in article PMC7862700, “An all-to-all approach to the identification of sequence-specific readers for epigenetic DNA modifications on cytosine”.

What was measured:
Test in all cases: DAPPL (digital affinity profiling via proximity ligation, sequencing); 10 mM Tris-HCl pH 7.5, 50 mM NaCl, 1 mM DTT, 4% glycerol, room temperature, 30 min; GST-TFs on glutathione beads, 16-mer random dsDNA library, 0.1% formaldehyde crosslink after washing; high values mean tight binding
Settings in all cases: protein: recombinant; tags: N-terminal GST; dsDNA, one strand shown
FLI1 = molecular target: T1, FLI1 (Homo sapiens, UniProt Q01543 1-452)
T1 sequence: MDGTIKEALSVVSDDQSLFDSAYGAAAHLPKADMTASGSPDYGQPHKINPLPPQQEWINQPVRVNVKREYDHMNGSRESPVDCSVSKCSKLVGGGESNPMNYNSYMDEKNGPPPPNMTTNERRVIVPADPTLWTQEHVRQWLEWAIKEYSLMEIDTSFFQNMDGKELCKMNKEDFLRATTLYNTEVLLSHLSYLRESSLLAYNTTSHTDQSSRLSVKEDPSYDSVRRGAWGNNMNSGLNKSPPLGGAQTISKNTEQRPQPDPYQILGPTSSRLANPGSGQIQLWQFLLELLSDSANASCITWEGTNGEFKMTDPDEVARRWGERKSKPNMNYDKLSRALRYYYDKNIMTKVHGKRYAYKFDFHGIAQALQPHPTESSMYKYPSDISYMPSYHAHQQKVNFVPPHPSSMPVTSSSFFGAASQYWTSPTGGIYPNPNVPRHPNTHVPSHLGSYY
Method in brief: (§1)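 Human transcription factors carrying a GST fusion were produced in yeast, bound to glutathione beads, tagged with DNA barcodes and pooled together with a tag-only sample. Each pool was held with 200 nmole of a random double-stranded 16-mer DNA library in Tris/NaCl/DTT/glycerol buffer for 30 min at room temperature, then washed, crosslinked in 0.1% formaldehyde, proximity-ligated with BsaI/T4 ligase (1 h, 37 °C), PCR-amplified and sequenced on an Illumina NextSeq500. Binding signal is the read frequency of each hexamer for a given factor divided by its frequency in the tag-only sample.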

ELK1 = molecular target: T2, ELK1 (Homo sapiens, UniProt P19419 1-428)
T2 sequence: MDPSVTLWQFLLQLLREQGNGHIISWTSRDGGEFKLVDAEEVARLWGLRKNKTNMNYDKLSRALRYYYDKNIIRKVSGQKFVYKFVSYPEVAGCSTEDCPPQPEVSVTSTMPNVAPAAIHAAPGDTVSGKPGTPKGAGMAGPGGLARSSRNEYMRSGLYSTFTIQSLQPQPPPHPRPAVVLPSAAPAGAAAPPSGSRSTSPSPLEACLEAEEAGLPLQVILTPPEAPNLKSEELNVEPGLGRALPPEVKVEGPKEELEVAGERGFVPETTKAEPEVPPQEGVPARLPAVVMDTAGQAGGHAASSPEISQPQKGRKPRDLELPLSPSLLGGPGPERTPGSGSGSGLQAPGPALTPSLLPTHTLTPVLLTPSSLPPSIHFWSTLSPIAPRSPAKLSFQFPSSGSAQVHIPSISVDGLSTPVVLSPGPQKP
Method in brief: as §1

GABPA = molecular target: T3, GABPA (Homo sapiens, UniProt Q06546 1-454)
T3 sequence: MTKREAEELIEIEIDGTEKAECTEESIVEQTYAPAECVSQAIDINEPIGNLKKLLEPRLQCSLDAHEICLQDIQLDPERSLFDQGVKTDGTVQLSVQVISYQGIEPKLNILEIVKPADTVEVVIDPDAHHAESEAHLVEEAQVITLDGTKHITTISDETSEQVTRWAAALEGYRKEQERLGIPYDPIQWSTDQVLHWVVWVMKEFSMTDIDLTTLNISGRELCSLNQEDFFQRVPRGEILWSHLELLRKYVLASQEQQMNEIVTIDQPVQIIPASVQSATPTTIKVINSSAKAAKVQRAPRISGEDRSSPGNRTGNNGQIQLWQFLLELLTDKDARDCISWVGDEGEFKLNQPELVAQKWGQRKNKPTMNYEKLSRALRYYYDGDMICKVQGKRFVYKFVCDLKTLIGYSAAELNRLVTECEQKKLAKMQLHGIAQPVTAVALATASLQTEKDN
Method in brief: as §1

ERG = molecular target: T4, ERG (Homo sapiens, UniProt P11308 1-479)
T4 sequence: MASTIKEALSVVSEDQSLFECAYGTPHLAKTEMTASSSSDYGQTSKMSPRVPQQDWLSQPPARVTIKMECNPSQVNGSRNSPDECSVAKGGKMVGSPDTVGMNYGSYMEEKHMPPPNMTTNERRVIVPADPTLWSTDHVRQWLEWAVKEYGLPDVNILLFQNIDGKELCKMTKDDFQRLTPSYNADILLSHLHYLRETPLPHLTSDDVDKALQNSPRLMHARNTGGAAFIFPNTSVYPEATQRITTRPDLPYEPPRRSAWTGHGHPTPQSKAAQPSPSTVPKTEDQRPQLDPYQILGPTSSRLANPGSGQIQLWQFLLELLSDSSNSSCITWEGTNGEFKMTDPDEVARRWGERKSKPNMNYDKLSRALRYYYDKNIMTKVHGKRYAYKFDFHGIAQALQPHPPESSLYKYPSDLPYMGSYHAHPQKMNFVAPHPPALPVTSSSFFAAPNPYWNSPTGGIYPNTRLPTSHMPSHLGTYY
Method in brief: as §1

ELF1 = ELF1 (Homo sapiens, UniProt P32519 1-619)
Method in brief: as §1

EHF = molecular target: T5, EHF (Homo sapiens, UniProt Q9NZC4 1-300)
T5 sequence: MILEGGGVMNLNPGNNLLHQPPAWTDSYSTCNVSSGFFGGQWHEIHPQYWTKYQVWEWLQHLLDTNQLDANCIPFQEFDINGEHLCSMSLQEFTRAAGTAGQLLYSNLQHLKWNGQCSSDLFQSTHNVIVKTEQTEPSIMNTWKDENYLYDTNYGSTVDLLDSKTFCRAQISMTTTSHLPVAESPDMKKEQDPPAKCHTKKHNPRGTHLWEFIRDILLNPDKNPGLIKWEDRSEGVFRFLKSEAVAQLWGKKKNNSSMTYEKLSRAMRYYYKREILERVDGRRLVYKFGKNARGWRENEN
Method in brief: as §1

SPI1 = SPI1 (Homo sapiens, UniProt P17947 1-270)
Method in brief: as §1

SPIB = SPIB (Homo sapiens, UniProt Q01892 1-262)
Method in brief: as §1

ELK3 = molecular target: T6, ELK3 (Homo sapiens, UniProt P41970 1-407)
T6 sequence: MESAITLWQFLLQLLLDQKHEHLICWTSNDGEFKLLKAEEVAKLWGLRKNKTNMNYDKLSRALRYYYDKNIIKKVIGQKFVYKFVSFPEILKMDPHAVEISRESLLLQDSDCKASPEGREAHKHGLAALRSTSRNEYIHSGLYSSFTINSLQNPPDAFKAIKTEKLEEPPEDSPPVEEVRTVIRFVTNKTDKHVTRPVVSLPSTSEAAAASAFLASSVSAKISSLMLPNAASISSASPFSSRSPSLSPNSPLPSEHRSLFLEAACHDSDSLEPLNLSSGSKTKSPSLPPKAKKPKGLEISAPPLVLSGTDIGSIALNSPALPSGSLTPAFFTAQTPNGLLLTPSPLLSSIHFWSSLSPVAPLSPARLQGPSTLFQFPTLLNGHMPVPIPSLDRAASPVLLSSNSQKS
Method in brief: as §1

Chain of SPIB (Q01892 whole entry): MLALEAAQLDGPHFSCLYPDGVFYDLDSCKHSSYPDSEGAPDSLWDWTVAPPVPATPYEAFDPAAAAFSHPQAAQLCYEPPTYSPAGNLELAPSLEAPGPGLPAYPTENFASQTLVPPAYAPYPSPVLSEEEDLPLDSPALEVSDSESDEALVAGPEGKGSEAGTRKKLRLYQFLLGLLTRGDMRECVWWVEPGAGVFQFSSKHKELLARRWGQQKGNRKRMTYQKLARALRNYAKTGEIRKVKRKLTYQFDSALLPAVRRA
Chain of ELF1 (P32519 whole entry): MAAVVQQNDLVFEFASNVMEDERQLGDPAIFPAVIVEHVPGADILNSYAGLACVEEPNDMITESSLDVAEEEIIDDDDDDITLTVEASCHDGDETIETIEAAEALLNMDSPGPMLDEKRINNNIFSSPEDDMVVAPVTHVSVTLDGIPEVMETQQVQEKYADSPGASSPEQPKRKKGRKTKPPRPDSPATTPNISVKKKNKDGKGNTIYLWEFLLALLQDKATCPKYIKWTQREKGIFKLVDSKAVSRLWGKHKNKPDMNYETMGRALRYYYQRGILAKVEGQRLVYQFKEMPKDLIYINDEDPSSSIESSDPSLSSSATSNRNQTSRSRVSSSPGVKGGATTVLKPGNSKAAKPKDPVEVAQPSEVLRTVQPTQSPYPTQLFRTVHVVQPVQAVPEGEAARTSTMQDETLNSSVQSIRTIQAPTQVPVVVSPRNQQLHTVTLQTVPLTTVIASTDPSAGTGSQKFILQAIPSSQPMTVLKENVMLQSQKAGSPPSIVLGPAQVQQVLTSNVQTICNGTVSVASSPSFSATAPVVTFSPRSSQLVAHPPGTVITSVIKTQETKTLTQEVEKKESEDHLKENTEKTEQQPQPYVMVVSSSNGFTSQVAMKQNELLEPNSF

Sequence | binding signal (FLI1) | binding signal (ELK1) | binding signal (GABPA) | binding signal (ERG) | binding signal (ELF1) | binding signal (EHF) | binding signal (SPI1) | binding signal (SPIB) | binding signal (ELK3)
CCTCTG | 1.57 fold enrichment (6-mer frequency, TF over GST control) | 1.75 fold enrichment (6-mer frequency, TF over GST control) | 1.63 fold enrichment (6-mer frequency, TF over GST control) | 1.62 fold enrichment (6-mer frequency, TF over GST control) | 1.65 fold enrichment (6-mer frequency, TF over GST control) | 1.67 fold enrichment (6-mer frequency, TF over GST control) | 1.63 fold enrichment (6-mer frequency, TF over GST control) | 1.6 fold enrichment (6-mer frequency, TF over GST control) | 1.58 fold enrichment (6-mer frequency, TF over GST control)
ACCTAT | 1.18 fold enrichment (6-mer frequency, TF over GST control) | 1.26 fold enrichment (6-mer frequency, TF over GST control) | 1.16 fold enrichment (6-mer frequency, TF over GST control) | 1.07 fold enrichment (6-mer frequency, TF over GST control) | 1.21 fold enrichment (6-mer frequency, TF over GST control) | 1.21 fold enrichment (6-mer frequency, TF over GST control) | 1.17 fold enrichment (6-mer frequency, TF over GST control) | 1.15 fold enrichment (6-mer frequency, TF over GST control) | 1.17 fold enrichment (6-mer frequency, TF over GST control)
TGACAC | 1.13 fold enrichment (6-mer frequency, TF over GST control) | 1.27 fold enrichment (6-mer frequency, TF over GST control) | 1.07 fold enrichment (6-mer frequency, TF over GST control) | 1.2 fold enrichment (6-mer frequency, TF over GST control) | 1.17 fold enrichment (6-mer frequency, TF over GST control) | 1.15 fold enrichment (6-mer frequency, TF over GST control) | 1.13 fold enrichment (6-mer frequency, TF over GST control) | 1.11 fold enrichment (6-mer frequency, TF over GST control) | 1.22 fold enrichment (6-mer frequency, TF over GST control)
CACCTT | 1.36 fold enrichment (6-mer frequency, TF over GST control) | 1.28 fold enrichment (6-mer frequency, TF over GST control) | 1.22 fold enrichment (6-mer frequency, TF over GST control) | 1.26 fold enrichment (6-mer frequency, TF over GST control) | 1.24 fold enrichment (6-mer frequency, TF over GST control) | 1.34 fold enrichment (6-mer frequency, TF over GST control) | 1.25 fold enrichment (6-mer frequency, TF over GST control) | 1.18 fold enrichment (6-mer frequency, TF over GST control) | 1.26 fold enrichment (6-mer frequency, TF over GST control)
TGATGA | 1.38 fold enrichment (6-mer frequency, TF over GST control) | 1.39 fold enrichment (6-mer frequency, TF over GST control) | 1.46 fold enrichment (6-mer frequency, TF over GST control) | 1.28 fold enrichment (6-mer frequency, TF over GST control) | 1.35 fold enrichment (6-mer frequency, TF over GST control) | 1.32 fold enrichment (6-mer frequency, TF over GST control) | 1.2 fold enrichment (6-mer frequency, TF over GST control) | 1.33 fold enrichment (6-mer frequency, TF over GST control) | 1.28 fold enrichment (6-mer frequency, TF over GST control)
CGACTA | 1.24 fold enrichment (6-mer frequency, TF over GST control) | 1.31 fold enrichment (6-mer frequency, TF over GST control) | 1.5 fold enrichment (6-mer frequency, TF over GST control) | 1.28 fold enrichment (6-mer frequency, TF over GST control) | 1.31 fold enrichment (6-mer frequency, TF over GST control) | 1.31 fold enrichment (6-mer frequency, TF over GST control) | 1.29 fold enrichment (6-mer frequency, TF over GST control) | 1.32 fold enrichment (6-mer frequency, TF over GST control) | 1.3 fold enrichment (6-mer frequency, TF over GST control)
ACATAC | 1.18 fold enrichment (6-mer frequency, TF over GST control) | 1.14 fold enrichment (6-mer frequency, TF over GST control) | 1.19 fold enrichment (6-mer frequency, TF over GST control) | 1.19 fold enrichment (6-mer frequency, TF over GST control) | 1.17 fold enrichment (6-mer frequency, TF over GST control) | 1.14 fold enrichment (6-mer frequency, TF over GST control) | 1.16 fold enrichment (6-mer frequency, TF over GST control) | 1.09 fold enrichment (6-mer frequency, TF over GST control) | 1.17 fold enrichment (6-mer frequency, TF over GST control)
